This is an account of results in PubChem BioAssay (Tox21).

Unmarked numbers belong to inactive results. Records with an inconclusive call do not appear. Calls of active or inactive are those of the source. The call rests on the fitted dose curve.
On the % scale 0 is the no-effect control and ±100 the full control effect.

Chain of Estrogen receptor (Homo sapiens) (P03372 whole entry, looked up): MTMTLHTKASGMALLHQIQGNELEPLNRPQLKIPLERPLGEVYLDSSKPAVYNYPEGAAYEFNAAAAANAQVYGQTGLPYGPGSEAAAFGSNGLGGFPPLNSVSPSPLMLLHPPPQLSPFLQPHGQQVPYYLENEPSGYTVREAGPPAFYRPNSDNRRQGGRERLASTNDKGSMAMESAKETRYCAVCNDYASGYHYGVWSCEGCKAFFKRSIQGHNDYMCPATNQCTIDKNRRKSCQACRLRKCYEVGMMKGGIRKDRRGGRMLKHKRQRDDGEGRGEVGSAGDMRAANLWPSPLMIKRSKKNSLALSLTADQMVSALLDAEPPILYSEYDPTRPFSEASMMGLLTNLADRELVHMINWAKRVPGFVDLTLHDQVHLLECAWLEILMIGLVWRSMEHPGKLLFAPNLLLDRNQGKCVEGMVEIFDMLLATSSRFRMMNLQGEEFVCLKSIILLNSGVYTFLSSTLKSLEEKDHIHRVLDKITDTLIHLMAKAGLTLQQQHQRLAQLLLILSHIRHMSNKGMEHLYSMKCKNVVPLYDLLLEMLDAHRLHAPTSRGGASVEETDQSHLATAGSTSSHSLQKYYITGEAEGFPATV

The first assay concerns the target Estrogen receptor (Homo sapiens) (UniProt P03372). Description: qHTS assay to identify small molecule agonists of the estrogen receptor alpha (ER-alpha) signaling pathway in the presence of an antagonist (AID 1259383). Further: nearly all actives have a fitted effect of over 15% in size. Further: potency means the concentration at half of the fitted maximal effect. On activation: top concentration of the series differs between compounds. The note with it: VM7Luc4E2 cells, ERE-luciferase, +ICI-182,780, 22 h; series mostly up to 92.4 µM; activation: at the top concentration. In outline: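 Cells are hormone-deprived for 5 days (charcoal-stripped FBS, no phenol red), plated for 24hr, spiked with 10.0nM ICI-182,780, then dosed at 15 concentrations. After 22hr at 37C, ONE-Glo luminescence reports ERE-luciferase activity.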
Background: In qHTS, concentration-response curves come from the screen itself.
As to `Cc1cccc2sc(N)nc12`, the “activation” value is 0.462%.
As to `Nc1cccc2c(N)cccc12`, the “activation” value was -13.7%.
For `CC(=O)Oc1cccc(O)c1`, the “activation” value is -0.0614% [at 42.5 µM].
`COC(OC)OC`: the “activation” value is -2.48%.
The same measure, in the same setting: then `Nc1ccc(F)cc1`, with -1.38%; and `CC(=O)OCCC(C)CC(C)(C)C` (configuration not stated), with -2.37%; and `Cc1ccc(N(CC2=NCCN2)c2cccc(O)c2)cc1`, with -0.106% [at 42.5 µM].
`CC(C)N(C)C`: the “activation” value is 0.239%.
On to `C[C@@H]1[C@H](O)[C@@H](C)/C=C/C=C\C=C\C=C\C=C\C=C\C=C\[C@H](O[C@@H]2O[C@H](C)[C@@H](O)[C@H](N)[C@@H]2O)C[C@@H]2O[C@](O)(C[C@@H](O)C[C@@H](O)[C@H](O)CC[C@@H](O)C[C@@H](O)CC(=O)O[C@H]1C)C[C@H](O)[C@H]2C(=O)O` (stereo in doubt), for which the “activation” value is -0.782%.
The same measure, in the same setting: then `O=C(NC(Cc1cc(=O)[nH]c2ccccc12)C(=O)O)c1ccc(Cl)cc1` (configuration not stated), with -0.395% [at 42.5 µM]; and `CN1C(CSCC(F)(F)F)Nc2cc(Cl)c(S(N)(=O)=O)cc2S1(=O)=O` (configuration not stated), with -0.356% [at 42.5 µM].
As for `O=C(Nc1ccc(C(=O)O)c(O)c1)c1ccccc1`, the “activation” value was 0.0728% [at 42.5 µM].
On the same count and under the same terms, then `Cc1ccc(N(CCO)CCO)cc1`, with 0.185%; and `C=Cc1ccc(OC(C)=O)cc1`, with 1.42%; and `Cc1ccc2c(c1)CCCN2`, with -1.29%.
In the case of `C[C@@H]1C[C@H]2[C@@H]3CCC4=CC(=O)C=C[C@]4(C)[C@@]3(F)[C@@H](O)C[C@]2(C)[C@@]1(O)C(=O)COP(=O)(O)O`, the “activation” value was 2.23%.
For the molecule `Cc1ccc2c(c1[N+](=O)[O-])C(=O)c1ccccc1C2=O`, the Potency was 3.37 µM (active).
As to `CC(C)(C(=O)c1cccnc1)c1cccnc1`, the “activation” value is -0.0225% [at 42.5 µM].
`CCN(Cc1cccc(S(=O)(=O)O)c1)c1ccc(C(=C2C=CC(=[N+](CC)Cc3cccc(S(=O)(=O)O)c3)C=C2)c2ccc(O)cc2S(=O)(=O)[O-])cc1`: the “activation” value is -13.6% [at 42.5 µM].

System in a further assay: not listed separately
Description: qHTS assay to identify small molecule agonists or antagonists of the thyroid stimulating hormone receptor (TSHR) signaling pathway - wild type cell line counter screen (AID 1259384). The note with it: HEK293 wild type, cAMP HTRF counter-screen; series mostly up to 92.4 µM; cAMP activity change: at the top concentration. In outline: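 Wild-type HEK293 cells were plated 18 h at 37 C/5% CO2, pin-dosed with compound plus Ro20-1724 medium, held 30 min at room temperature, then given cAMP-d2 and anti-cAMP-cryptate; fluorescence was read after 1 h. Fifteen concentrations, triplicate.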
For the molecule `CC(C)(O)CCc1ccccc1`, the “cAMP activity change” value is -1.5%.
For `C=C(C)c1ccccc1`, the “cAMP activity change” value is -2.6%.
Regarding `Cc1cccc2sc(N)nc12`, the “cAMP activity change” value is 3.01%.
As to `COC(OC)OC`, the “cAMP activity change” value is -0.913%.
In the case of `CCCCCCCCCCCCCOS(=O)(=O)O`, the “cAMP activity change” value is 4.38%.
As to `CCCCCCCCCCCCCCCCCC(=O)OCC(CC)CCCC` (configuration not stated), the “cAMP activity change” value was 0.761%.
Still for that read-out and setting: the figure for `CCCCCc1ccco1` is -0.239% [at 42.5 µM, hits give high values].
Turning to `CC(C)(O)c1coc(S(=O)(=O)NC(=O)Nc2c3c(cc4c2CCC4)CCC3)c1`, the “cAMP activity change” value is 4.78%.
As to `Cc1ccc(N(CC2=NCCN2)c2cccc(O)c2)cc1`, the “cAMP activity change” value is 1.56% [at 42.5 µM, hits give high values].
For `CC(=O)C(C)=O`, the “cAMP activity change” value is 2.44%.
With `CC(C)N(C)C`, the “cAMP activity change” value is 2%.
The same measure, in the same setting: the figure for `CCC(=O)OCc1ccc(OC)cc1` is 5.47%.
For `C[C@@H]1[C@H](O)[C@@H](C)/C=C/C=C\C=C\C=C\C=C\C=C\C=C\[C@H](O[C@@H]2O[C@H](C)[C@@H](O)[C@H](N)[C@@H]2O)C[C@@H]2O[C@](O)(C[C@@H](O)C[C@@H](O)[C@H](O)CC[C@@H](O)C[C@@H](O)CC(=O)O[C@H]1C)C[C@H](O)[C@H]2C(=O)O` (stereo in doubt), the “cAMP activity change” value is 4.31%.
Take `O=C(O)c1ccc(O)cc1O`: the “cAMP activity change” value is 1.82%.
On to `CN1C(CSCC(F)(F)F)Nc2cc(Cl)c(S(N)(=O)=O)cc2S1(=O)=O` (configuration not stated), for which the “cAMP activity change” value is 0.722% [at 42.5 µM, hits give high values].
Same read-out and setting: then `Cc1ccc(N(CCO)CCO)cc1`, with -14.4%; and `CC(=O)NCCO`, with -3.41%; and `C=Cc1ccc(OC(C)=O)cc1`, with 1.73%.
On to `Cc1ccc2c(c1)CCCN2`, for which the “cAMP activity change” value is -8.33%.
Regarding `CNCc1ccc(NC(=O)c2c[nH]c3c2C(=O)CCC3)cc1`, the “cAMP activity change” value is 6.47%.
`CSSc1ccoc1C`: the “cAMP activity change” value is -0.133%.
Turning to `Cc1ccc(Cl)cc1N`, the “cAMP activity change” value is -2.36%.
On to `C[C@@H]1C[C@H]2[C@@H]3CCC4=CC(=O)C=C[C@]4(C)[C@@]3(F)[C@@H](O)C[C@]2(C)[C@@]1(O)C(=O)COP(=O)(O)O`, for which the “cAMP activity change” value is -4.01%.
